Measurements: the supplement of paper PMC8728848
This excerpt belongs to a sample that is enriched for the strongest signals.

What was measured:
Assay in all cases: glycan array binding signal (z-score within array); higher = stronger binding
Settings in all cases: glycan notation: IUPAC condensed, linker removed
[1] = target: GlcA(b1-3)GlcNAc
Summary of the method: (§1)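 The Consortium for Functional Glycomics database supplied 3228 glycan arrays, of which those lacking an available protein sequence were dropped. The binding signal, a within-array Z-score, was averaged across arrays of the same protein sequence and across linkers. Negative scores can be read as non-binding.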

[2] = target: GlcNAc(b1-2)Man(a1-3)[GlcNAc(b1-2)Man(a1-6)]Man(b1-4)GlcNAc(b1-4)[Fuc(a1-6)]GlcNAc
Summary of the method: as §1

[3] = target: GlcNAc(b1-2)[GlcNAc(b1-4)]Man(a1-3)[GlcNAc(b1-4)][GlcNAc(b1-2)Man(a1-6)]Man(b1-4)GlcNAc(b1-4)GlcNAc
Summary of the method: as §1

[4] = target: GlcNAc(b1-2)[GlcNAc(b1-6)]Man(a1-6)[GlcNAc(b1-2)Man(a1-3)][GlcNAc(b1-4)]Man(b1-4)GlcNAc(b1-4)GlcNAc
Summary of the method: as §1

[5] = target: GlcNAc(b1-4)GlcNAc(b1-4)GlcNAc
Summary of the method: as §1

[6] = target: GlcNAc(b1-4)[GlcNAc(b1-6)]GalNAc
Summary of the method: as §1

[7] = target: Kdn(a2-3)Gal(b1-3)GalNAc
Summary of the method: as §1

[8] = target: Kdn(a2-3)Gal(b1-4)GlcNAc
Summary of the method: as §1

[9] = target: Kdn(a2-6)Gal(b1-4)GlcNAc
Summary of the method: as §1

[10] = target: Neu5Ac(a2-3)Gal(b1-3)GalNAc(b1-4)[Neu5Ac(a2-8)Neu5Ac(a2-3)]Gal(b1-4)Glc
Summary of the method: as §1

[11] = target: Neu5Ac(a2-3)Gal(b1-3)GlcNAc(b1-3)GalNAc
Summary of the method: as §1

[12] = target: Neu5Ac(a2-3)GalNAc
Summary of the method: as §1

[13] = target: Neu5Ac(a2-6)Gal
Summary of the method: as §1

[14] = target: Neu5Ac(a2-6)Gal(b1-4)GlcNAc(b1-2)Man(a1-3)[Man(a1-6)]Man(b1-4)GlcNAc(b1-4)GlcNAc
Summary of the method: as §1

[15] = target: Neu5Ac(a2-6)Gal(b1-4)GlcNAc6S
Summary of the method: as §1

[16] = target: Neu5Ac(a2-6)GalNAc(b1-4)GlcNAc
Summary of the method: as §1

[17] = target: Neu5Ac(a2-8)Neu5Ac
Summary of the method: as §1

[18] = target: Neu5Gc(a2-6)Gal(b1-4)GlcNAc
Summary of the method: as §1

[19] = target: Neu5Gc(b2-6)Gal(b1-4)GlcNAc
Summary of the method: as §1

B1: SEX4 (Arabidopsis thaliana), Q944A8 (protein)
chain: TQAMGAVLTYRHELGMNYNFIRPDLIVGSCLQTPEDVDKLRKIGVKTIFCLQQDPDLEYFGVDISSIQAYAKKYSDIQHIRCEIRDFDAFDLRMRLPAVVGTLYKAVKRNGGVTYVHCTAGMGRAPAVALTYMFWVQGYKLMEAHKLLMSKRSCFPKLDAIRNATIDILTGLKRKTVTLTLKDKGFSRVEISGLDIGWGQRIPLTLGKGTGFWILKRELPEGQFEYKYIIDGEWTHNEAEPFIGPNKDGHTNNYAKVVDDPTSVDGTTRERLSSEDPELLEEERSKLIQFLETCSEAEV
For B1, the “glycan array binding signal (z-score)” value [1] was 16, the “glycan array binding signal (z-score)” value [2] was 3.1 and the “glycan array binding signal (z-score)” value [3] was 0.008. For the same binder, the “glycan array binding signal (z-score)” value [4] was -0.06, the “glycan array binding signal (z-score)” value [5] was -0.388 and the “glycan array binding signal (z-score)” value [6] was -0.489. For the same binder, the “glycan array binding signal (z-score)” value [7] was 0.126, the “glycan array binding signal (z-score)” value [8] was 0.514 and the “glycan array binding signal (z-score)” value [9] was -0.36. For the same binder, the “glycan array binding signal (z-score)” value [10] was 0.161, the “glycan array binding signal (z-score)” value [11] was 2.39 and the “glycan array binding signal (z-score)” value [12] was -0.529. The “glycan array binding signal (z-score)” value [13] was -0.496, the “glycan array binding signal (z-score)” value [14] was 2.32 and the “glycan array binding signal (z-score)” value [15] was 2.46. For the same binder, the “glycan array binding signal (z-score)” value [16] was -0.017, the “glycan array binding signal (z-score)” value [17] was -0.065 and the “glycan array binding signal (z-score)” value [18] was 0.489. For the same binder, the “glycan array binding signal (z-score)” value [19] was -0.09.
